Data as given in PubChem BioAssay AID624405 (Broad Institute, 2012).
Among all 1,900 compounds or so, about 250 (13%) were called active. Inconclusive results (about 4%) are left out. These entries were drawn from the full list. Entries with a potency or affinity are not part of this list. Values without a mark were called inactive.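 The calls were made as follows: active = fitted curve reaches 40% rescue activity at or below the top valid dose, in every test run; inconclusive = test runs disagree, some active and some inactive; inactive = every run misses the threshold or moves the wrong way.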

Assay: suppressors of statin myotoxicity in myotubes, dose response, cell-based, C2C12 myotubes, ATP luminescence, cherry pick (AID 624405);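 also: myotubes are challenged with simvastatin at 10 µM to lower ATP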
Conditions: C2C12 myotubes + simvastatin, 48 h, scaled: DMSO wells 0, geranylgeraniol wells 100; series mostly up to 19.5 µM; rescue activity (ATP increase): at the top concentration

Row | Structure (SMILES) | rescue activity (ATP increase)
1 | C[C@@H]1CN([C@H](C)CO)C(=O)Cc2cc(NC(=O)Nc3cccc4ccccc34)ccc2O[C@H]1CN(C)CC1CCCCC1 | 15.5%
2 | COc1ccc(S(=O)(=O)Nc2cccc3c2O[C@@H](CN(C)Cc2ccc(Oc4ccccc4)cc2)[C@@H](C)CN([C@@H](C)CO)C3=O)cc1 | 15.9%
3 | C[C@H]1CCCCO[C@H](CN(C)C(=O)C2CCCCC2)[C@@H](C)CN([C@@H](C)CO)C(=O)c2cc(NC(=O)NC3CCCCC3)ccc2O1 | 17.2% [at 21 µM]
4 | C[C@H]1CCCCO[C@@H](CN(C)S(=O)(=O)c2ccc(Cl)cc2)[C@@H](C)CN([C@@H](C)CO)C(=O)c2cc(NS(C)(=O)=O)ccc2O1 | -7.17%
5 | C[C@@H]1CN([C@H](C)CO)C(=O)Cc2cc(N(C)C)ccc2O[C@H]1CN(C)Cc1ccc(C(=O)Nc2ccccc2N)cc1 | 19.2%
6 | C[C@H](CO)N1C[C@H](C)[C@@H](CN(C)Cc2ccc(C(=O)Nc3ccccc3N)cc2)Oc2ccc(NC(=O)Nc3ccc(C(F)(F)F)cc3)cc2C1=O | 2.2% [at 18 µM]
7 | C[C@@H]1CN([C@H](C)CO)C(=O)c2cc(NC(=O)Nc3ccc(C(F)(F)F)cc3)ccc2O[C@@H]1CN(C)Cc1ccc(C(=O)Nc2ccccc2N)cc1 | 29% [at 21 µM]
8 | C[C@@H]1CN([C@@H](C)CO)C(=O)c2cc(NC(=O)Nc3ccc(C(F)(F)F)cc3)ccc2O[C@H]1CN(C)Cc1ccc(C(=O)Nc2ccccc2N)cc1 | 10.1%
9 | CC1=CCn2c(=O)c3ccccc3c(=O)n2C1 | 38.7%
10 | CCOC(=O)c1cc2ccc(OC)c(OC)c2c(=O)s1 | -8.38%
11 | COc1ccc(N(Cc2cc(=O)[nH]c3ccccc23)C(=O)c2ccco2)cc1 | 5.33%
12 | Cc1cc(C(=O)COC(=O)CN=C2NS(=O)(=O)c3ccccc32)c(C)n1CCc1ccc(Cl)cc1 | -2.48%
13 | Cc1ccnc2nc(C(=O)OCC(=O)c3ccccc3)nn12 | -9.66%
14 | C[C@@H]1CN([C@H](C)CO)C(=O)c2cccc(NC(=O)C3CCCCC3)c2O[C@H]1CN(C)S(=O)(=O)c1ccc(Cl)cc1 | -3.58%
15 | O=C(c1cnn2c(C(F)F)cc(-c3ccccc3)nc12)N1CCc2ccccc21 | -40%
16 | CCC(C)NC(=O)Cn1c(=O)n(CCCC(=O)NCc2ccccc2Cl)c(=O)c2ccccc21 (stereo not drawn) | -3.94%
17 | CCOC(=O)c1cc(=O)n(Cc2ccccc2C)c2ccccc12 | 20.2%
18 | C[C@H](CO)N1C[C@H](C)[C@H](CN(C)C(=O)Nc2cccc3ccccc23)OCCCC[C@H](C)Oc2ccc(NS(=O)(=O)c3ccc(Cl)cc3)cc2C1=O | 16.9%
19 | C[C@@H]1CN([C@@H](C)CO)C(=O)c2cc(NC(=O)c3ccncc3)ccc2O[C@@H](C)CCCCO[C@@H]1CN(C)Cc1ccc(C(F)(F)F)cc1 | 21%
20 | CC(=O)c1c(C)[nH]c(C(=O)CSc2nnc(C3CCCCC3)n2N)c1C | 18.1%
21 | CC1CSc2nc3sc4c(c3c(=O)n21)CCCC4 (stereo not drawn) | 20.3%
22 | O=C(Oc1ccc(C(=S)N2CCOCC2)cc1Br)c1ccccc1F | -12.4%
23 | COc1cc2c(N3CCOCC3)cc(O)c(CC(=O)Nc3ccccc3)c2cc1OC | -14.5%
24 | C[C@@H]1CN([C@H](C)CO)S(=O)(=O)c2ccc(/C=C/c3ccccc3)cc2O[C@@H]1CN(C)C(=O)NC1CCCC1 | 2.94%
25 | COc1ccc(S(=O)(=O)Nc2ccc3c(c2)CC(=O)N([C@@H](C)CO)C[C@H](C)[C@@H](CN(C)Cc2ccc(Cl)c(Cl)c2)O3)cc1 | 27.9%

Row | Structure (SMILES) | rescue activity (ATP increase)
26 | COC(=O)c1cn(Cc2ccc(C(F)(F)F)cc2)cc(F)c1=O | -11.3%
27 | Cc1ccc(S(=O)(=O)NNC(=O)c2snnc2C)cc1 | -7.58%
28 | Cc1ccc(N2N=C(C(=O)O)CCC2=O)cc1Cl | 16.1%
29 | CC(C(=O)NCC1CCCO1)n1cccc1C(=O)c1ccccc1 (stereo not drawn) | 13%
30 | C=C(C)C1CC=C(C)/C(=N/NC(=O)c2ccc(NC(=O)CC)cc2)C1 (stereo not drawn) | -9.09%
31 | COc1ccc(NC(=O)c2cc(-c3cccs3)on2)cc1 | -2.21%
32 | c1ccc(Nc2nc(-c3cccs3)cs2)nc1 | 26%
33 | C/C(=N/Nc1nc(-c2ccc(Cl)cc2)cs1)c1cccs1 | -40.2%
34 | Cc1cc(C(=O)Nc2ccc3c(c2)C(=O)N(C)[C@@H]2CC[C@@H](CC(=O)N[C@H](C)c4ccccc4)O[C@@H]2CO3)no1 | 26.1%
35 | CCOC(=O)N1CCN(C(=O)Cc2ccsc2)CC1 | -30.6%
36 | CC(C)[C@H](NS(=O)(=O)c1ccccc1)C(=O)OCC(=O)NC(=O)NC1CCCCC1 | -10.8%
37 | C[C@@H]1CN([C@@H](C)CO)C(=O)c2cccc(NS(=O)(=O)c3cccs3)c2O[C@@H]1CN(C)C(=O)Nc1ccc(C(F)(F)F)cc1 | -7.49%
38 | C[C@H](CO)N1C[C@H](C)[C@H](CN(C)C(=O)Nc2ccc(F)cc2)OCCCC[C@H](C)Oc2ccc(NC(=O)Cc3ccccc3)cc2C1=O | -7.95%
39 | Fc1ccc(CSc2nnc(CN3CCOCC3)n2-c2ccccc2)c(Cl)c1 | -26.3%
40 | C[C@H]1CN([C@@H](C)CO)C(=O)Cc2cc(NS(=O)(=O)c3ccc(F)cc3)ccc2O[C@H]1CN(C)Cc1ccccc1 | 29.1%
41 | COc1ccc(S(=O)(=O)Nc2ccc3c(c2)CC(=O)N([C@@H](C)CO)C[C@@H](C)[C@H](CN(C)Cc2ccc(Cl)c(Cl)c2)O3)cc1 | 19.7%
42 | C[C@@H]1CN([C@@H](C)CO)C(=O)Cc2cc(NS(=O)(=O)c3ccc(Cl)cc3)ccc2O[C@H]1CN(C)Cc1ccc(-c2ccccc2)cc1 | 28.9%
43 | COc1ccc(S(=O)(=O)Nc2ccc3c(c2)CC(=O)N([C@@H](C)CO)C[C@H](C)[C@H](CN(C)Cc2ccc(Cl)c(Cl)c2)O3)cc1 | 14.6%
44 | COc1ccc(CN(C)C[C@@H]2Oc3ccc(NS(=O)(=O)c4ccc(Cl)cc4)cc3CC(=O)N([C@H](C)CO)C[C@H]2C)cc1 | 34.8%
45 | COc1ccc(S(=O)(=O)Nc2ccc3c(c2)C(=O)N([C@@H](C)CO)C[C@@H](C)[C@@H](CN(C)S(=O)(=O)c2ccc(F)cc2)OCCCC[C@H](C)O3)cc1 | 28.1%
46 | COc1ccc(CN(C)C[C@@H]2Oc3ccc(NS(=O)(=O)c4ccc(F)cc4)cc3CC(=O)N([C@H](C)CO)C[C@H]2C)cc1 | 35.2% [at 21 µM]
47 | COc1ccc(S(=O)(=O)Nc2ccc3c(c2)C(=O)N([C@H](C)CO)C[C@H](C)[C@H](CN(C)S(=O)(=O)c2ccc(F)cc2)OCCCC[C@@H](C)O3)cc1 | 19.6%
48 | COc1ccc(N=C2S/C(=C\c3cc(C)n(C)c3C)C(=O)N2CC(C)C)cc1 | -33.1%
49 | COc1ccc(NC(=O)Nc2ccc3c(c2)C(=O)N([C@H](C)CO)C[C@H](C)[C@H](CN(C)Cc2ccc(C(F)(F)F)cc2)OCCCC[C@H](C)O3)cc1 | -42.8%
50 | C[C@@H]1CN([C@H](C)CO)C(=O)Cc2cc(NC(=O)CCC(F)(F)F)ccc2O[C@H]1CN(C)Cc1ccc(Oc2ccccc2)cc1 | 17.4% [at 21 µM]

Row | Structure (SMILES) | rescue activity (ATP increase)
51 | CN(C)S(=O)(=O)c1ccc(C(=O)NCCOc2ccc(F)cc2)cc1 | -10.8%
52 | COc1ccc(S(=O)(=O)Nc2ccc3c(c2)C(=O)N([C@H](C)CO)C[C@H](C)[C@H](CN(C)S(=O)(=O)c2cccs2)OCCCC[C@H](C)O3)cc1 | 5.74%
53 | C[C@@H]1CCCCO[C@@H](CN(C)S(C)(=O)=O)[C@H](C)CN([C@@H](C)CO)C(=O)c2cc(NS(=O)(=O)c3ccc(F)cc3)ccc2O1 | 16.5%
54 | Cc1oc(C(=O)O)cc1COc1cccc2cccnc12 | -12.5%
55 | c1ccc2c(c1)CCN(Cc1nnnn1Cc1ccc3c(c1)OCO3)C2 | -2.57%
56 | Cc1ccc(C(O)CN2C3=NCCN3c3ccccc32)cc1 (stereo not drawn) | 2.99%
57 | C[C@@H]1CN([C@H](C)CO)C(=O)Cc2cc(NC(=O)Nc3cccc4ccccc34)ccc2O[C@@H]1CN(C)S(=O)(=O)c1cccs1 | 9.53%
58 | C[C@H](CO)N1C[C@H](C)[C@@H](CN(C)C(=O)Nc2ccc(F)cc2)Oc2ccc(NC(=O)Cc3cn(C)c4ccccc34)cc2CC1=O | 4.12% [at 10 µM]
59 | Cc1ccc(S(=O)(=O)Nc2ccc3c(c2)CC(=O)N([C@@H](C)CO)C[C@@H](C)[C@H](CN(C)S(=O)(=O)c2ccc(C)cc2)O3)cc1 | 22.9%
60 | Cc1ccc(S(=O)(=O)N(C)C[C@@H]2Oc3ccc(NS(=O)(=O)c4ccc(F)cc4)cc3C(=O)N([C@H](C)CO)C[C@@H]2C)cc1 | 21.7% [at 21 µM]
61 | COc1ccc(S(=O)(=O)Nc2ccc3c(c2)CC(=O)N([C@H](C)CO)C[C@H](C)[C@@H](CN(C)S(=O)(=O)c2ccc(C)cc2)O3)cc1 | 16.2%
62 | Cc1ccc(S(=O)(=O)Nc2ccc3c(c2)CC(=O)N([C@H](C)CO)C[C@H](C)[C@H](CN(C)S(=O)(=O)c2ccc(C)cc2)O3)cc1 | 19.9%
63 | C[C@H]1CN([C@@H](C)CO)C(=O)c2cc(NS(=O)(=O)c3ccc(F)cc3)ccc2O[C@@H]1CN(C)S(=O)(=O)c1ccc(F)cc1 | 12% [at 21 µM]
64 | C[C@@H]1CN([C@@H](C)CO)C(=O)Cc2cc(NC(=O)Nc3cccc4ccccc34)ccc2O[C@@H]1CN(C)S(=O)(=O)c1ccc(Cl)cc1 | 8.86%
65 | O=C(O)c1nn(-c2ccccc2)nc1-c1nn(-c2ccccc2)nc1C(=O)O | 8.4%
66 | O=S(=O)(NN=C1CCCCC1)c1ccccc1 | 2.86%
67 | CC1(C)NC(=O)N(CC(O)Cn2nnc3ccccc32)C1=O (stereo not drawn) | 16.7%
68 | C[C@H](CO)N1C[C@H](C)[C@@H](CN(C)C(=O)C2CCC2)Oc2ncc(C#Cc3cccc(F)c3)cc2C1=O | 0.264%
69 | Nn1c(SCC(=O)N2CCN(S(=O)(=O)c3ccccc3)CC2)nnc1-c1cccs1 | -6.28%
70 | Cc1ccc(S(=O)(=O)Nc2ccc3c(c2)CC(=O)N([C@@H](C)CO)C[C@@H](C)[C@H](CN(C)Cc2ccc(C(F)(F)F)cc2)O3)cc1 | 35.9%
71 | Cc1ccc(C(=O)N2CCSCC2)cc1 | -3.87%
72 | CSCCC(NC(N)=O)C(=O)NCC1CCCCC1 (stereo not drawn) | 1.42%
73 | Cc1ccc(N2CCN(/N=C/c3sccc3C)CC2)cc1 | 5.86%
